The results in this text go back to PubChem BioAssay AID2501 (Southern Research Specialized Biocontainment Screening …, 2010).

In all, about 2,200 compounds went through this assay and about 1,200 (55%) were called active. Cut-off not given; nearly all actives show IC50 up to about 92 µM. So high a share suggests a set chosen from earlier hits. The list shows a part of the results.

This assay in a line: counter assay for TAg ATPase ADP read-out – biochemical, ADP-Hunter, fluorescence, counter-screen (AID 2501).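 Further: purified T antigen ATPase.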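 On inhibition: higher means more inhibition.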 The settings on record: series mostly up to 100 µM. Background: Counterscreens check selectivity or assay interference.
Take `Cc1nc2ccc(N=NN(C)C)cc2[nH]1`: the IC50 (commonly the point on the concentration scale where inhibition reaches its midpoint) is “inactive”.

As to `CC(=O)N1CCN(c2ccc(NCc3ccc(C)s3)cc2)CC1`, the IC50 is 3.62 µM (active).

`COc1cc(-c2nc3cccc(C)n3c2NCC2CCCO2)ccc1O` (stereo not given): the IC50 was 41.9 µM (active).

For `Cc1ccc(/C=C2/SC(=O)NC2=S)o1`, the IC50 was 4.25 µM (active).

Consider `COc1cc(NS(=O)(=O)c2ccc(NC(=S)NC(=O)/C=C/c3ccco3)cc2)ncn1`, for which the IC50 entry is “inactive”.

`COc1cc(/C=N\Nc2cc(=O)n(C)c(=O)n2C)ccc1O`: the IC50 is 4.97 µM (active).

Regarding `COC(=O)/C(=C/Nc1ccc(O)cc1)[N+](=O)[O-]`, the IC50 was 3.8 µM (active).

Consider `COc1ccc(/C=C2\C(=O)ON=C2c2ccccc2)cc1`, for which the IC50 entry is “inactive”.

In the case of `CNC[C@@H](C)NC[C@@H](Cc1ccccc1)NCCc1ccccc1`, the IC50 entry was “inactive”.

Consider `O=c1c2c([N+](=O)[O-])cc([N+](=O)[O-])cc2sn1Cc1ccccc1`, for which the 50% inhibitory concentration (IC50) is 77.3 µM (active).

Turning to `COc1cc(C2NC(=S)NC(C)=C2C(=O)Nc2cc(C)cc(C)c2)ccc1O` (stereo not given), the IC50 entry was “inactive”.

Turning to `C=CCOc1c(CNc2ccc3[nH]c(=O)[nH]c3c2)cccc1OC`, the IC50 is 3.28 µM (active).

For `Cc1cc([N+](=O)[O-])nn1CC(=O)NCc1ccccc1`, the IC50 result is “inactive”.

For the molecule `O=C(c1cccc(F)c1)N1CCC(N2CCOCC2)CC1`, the IC50 entry was “inactive”.

Regarding `O=C(Nc1ccc2[nH]c(=O)[nH]c2c1)c1cccc([N+](=O)[O-])c1`, the IC50 entry was “inactive”.

Turning to `Cc1nonc1C(=O)N/N=C/c1ccc(O)c(O)c1`, the IC50 is 2.13 µM (active).

Consider `C=C(C)C(=O)O[C@H]1C/C(C)=C\C(=O)/C=C(\C)[C@H](O)[C@@H]2OC(=O)C(=C)[C@@H]21`, for which the IC50 entry was “inactive”.

Regarding `O=C(c1cc(F)ccc1F)C1CCCN(C(=O)c2ccc(F)cc2Cl)C1` (stereo not given), the IC50 result was “inactive”.

In the case of `CCOc1ccc(/C=N/n2nnnc2N)cc1O`, the 50% inhibitory concentration (IC50) was 3.62 µM (active).

As to `Cc1ccc(C2C=NN(c3ccccc3)C2=O)cc1` (stereo not given), the concentration for half-maximal inhibition (IC50) was 12.2 µM (active).

As to `O=C1OC(c2ccc(Cl)cc2)=N/C1=C\C=C\c1ccco1`, the IC50 entry is “inactive”.

For `CC(c1ccncn1)N(C)Cc1nc(Cc2ccccc2F)no1` (stereo not given), the IC50 result was “inactive”.

Consider `OCCC1CN(Cc2cccn2-c2ncccn2)CCN1CCc1ccccc1` (stereo not given), for which the IC50 entry was “inactive”.

In the case of `O=c1cc(CSc2ccc(Cl)cc2)[nH]c2[nH]n(-c3ccccc3)c(=O)c12`, the IC50 is 16.2 µM (active).

As for `Cc1cc(O)ccc1N/C=C1\CCCC1=O`, the half-maximal inhibitory concentration (IC50) was 10.2 µM (active).

`COc1cccc(/C=N/n2c(-c3cc(C)[nH]n3)n[nH]c2=S)c1O`: the IC50 was 13.2 µM (active).

On to `CC1=C(C)CS(=O)N(S(=O)(=O)c2ccc(Cl)cc2)C1` (stereo not given), for which the IC50 result is “inactive”.

As to `O=C(CCO)c1ccc(O)cc1`, the IC50 entry was “inactive”.

In the case of `NC(=O)Cn1c(=O)n(CCC(=O)NCCSCc2ccccc2)c(=O)c2ccccc21`, the IC50 entry was “inactive”.

On to `O=C(NCc1ccc(F)cc1)C(=O)NCC1OCCN1S(=O)(=O)c1cccs1` (stereo not given), for which the IC50 entry is “inactive”.

With `CC(C)c1ccc(CNc2nnnn2C)cc1`, the IC50 entry is “inactive”.

For `Oc1ccc(/C=N/Nc2cc(N3CCCC3)nc(N3CCCC3)n2)cc1O`, the concentration for half-maximal inhibition (IC50) is 31.9 µM (active).

`CC(=O)NS(=O)(=O)c1ccc(N=c2ssc3c2-c2cc(C)ccc2NC3(C)C)cc1`: the IC50 is 74.3 µM (active).

`O=C1NC(=S)CN1c1ccccc1`: the IC50 entry was “inactive”.

For `O=C(N/N=C/c1ccc(O)c(O)c1)c1cc(-c2ccccc2)nc2ccccc12`, the half-inhibitory concentration (IC50) is 36 µM (active).

Regarding `O=c1c(OC2OC(CO)C(O)C(O)C2O)c(-c2ccc(O)c(O)c2)oc2cc(O)cc(O)c12` (stereo not given), the 50% inhibitory concentration (IC50) was 6.33 µM (active).

With `O=C(CCn1c(=O)oc2cc(Cl)ccc21)Nc1ccc(O)cc1`, the IC50 was 3.84 µM (active).

Regarding `Cc1ccc(OC(=S)Nc2ccc(O)cc2)cc1`, the IC50 was 7.84 µM (active).

Regarding `COc1ccc(NC2CCCN(C(=O)c3ccc(OC)o3)C2)cc1` (stereo not given), the half-maximal inhibitory concentration (IC50) is 10.4 µM (active).

`O=[N+]([O-])c1ccc(C2(O)CN(c3ccccc3)C3=[N+]2CCS3)cc1` (stereo not given): the IC50 entry was “inactive”.

On to `Nc1cc(CN2C(=O)c3ccccc3C2=O)cc(Cl)c1O`, for which the IC50 is 4.47 µM (active).

`O=c1nc2s/c(=C\c3ccco3)c(=O)n2nc1Cc1ccc(F)cc1`: the IC50 result was “inactive”.

For the molecule `O=C(O)C(Cc1ccccc1)N1C(=O)/C(=C/C=C/c2ccco2)SC1=S` (stereo not given), the IC50 result is “inactive”.

Take `O=C(O)C1Nc2ccc(OC(F)(F)F)cc2C2C=CCC12` (stereo not given): the IC50 entry was “inactive”.

For `c1coc(-c2nnc(-c3ccco3)nn2)c1`, the IC50 entry is “inactive”.

Regarding `COc1ccc(OC)c(CCNC(=O)Cn2sc3nc(C)cc(C)c3c2=O)c1`, the IC50 result is “inactive”.

Turning to `CC1C=CCC2C(=O)N(c3cc(Cl)ccc3O)C(=O)C12` (stereo not given), the IC50 result is “inactive”.

Regarding `COc1cc(/C=C(\C#N)C(=O)c2ccc(O)c(O)c2)cc(I)c1O`, the IC50 was 12.3 µM (active).

On to `COc1cc(/C=N/NC(=O)c2cccc([N+](=O)[O-])c2)ccc1O`, for which the concentration for half-maximal inhibition (IC50) is 2.38 µM (active).

Consider `COCCCn1c(=O)c2ccccc2n2c(=S)[nH]nc12`, for which the IC50 is 8.77 µM (active).

As for `O=C(c1ccc(-c2ccccc2Cl)s1)N1CCOCC1`, the IC50 entry is “inactive”.

Regarding `COc1cc(SC#N)ccc1N=Cc1c(C)[nH]n(-c2ccc(C)cc2)c1=O`, the IC50 result is “inactive”.

Take `O=C(O)/C=C/c1ccc(O)cc1`: the IC50 was 8.81 µM (active).

Turning to `O=[N+]([O-])c1c(Nc2cccc(O)c2)cc(Cl)c2nonc12`, the IC50 result is “inactive”.

`Cc1cc(/C=N/Nc2ccc([N+](=O)[O-])cn2)c(C)n1-c1ccc(C(=O)O)cc1`: the IC50 result is “inactive”.

For the molecule `CCCc1nc2ccccc2c(=O)n1/N=C/c1ccc(O)c(O)c1`, the half-maximal inhibitory concentration (IC50) is 10.5 µM (active).

Consider `CCN(CC)c1ccc(NC(=O)c2cc3c(OC)cccc3[nH]2)cc1`, for which the IC50 result is “inactive”.

On to `Oc1ccc(-c2nc(-c3ccc(O)c(O)c3)cs2)cc1`, for which the IC50 was 17.4 µM (active).

For `CC(C(=O)Nc1ccc(C(=O)O)c(O)c1)N1C(=O)/C(=C\c2ccco2)SC1=S` (stereo not given), the IC50 entry was “inactive”.

Take `CCOC(=O)C1(Cc2ccccc2)CCN(Cc2cnn(C(C)C)c2)CC1`: the half-maximal inhibitory concentration (IC50) was 26.4 µM (active).

Consider `Cc1c(NC(=O)CN2CCN(c3ccc(O)cc3)CC2)c(=O)n(-c2ccccc2)n1C`, for which the IC50 was 8.18 µM (active).

Take `COc1cc(/C=N/n2c(-c3n[nH]c4c3CCC4)n[nH]c2=S)cc(OC)c1O`: the concentration for half-maximal inhibition (IC50) was 8.78 µM (active).

With `O=C(N/N=C/c1ccc(O)c(O)c1)N/N=C/c1ccc(O)c(O)c1`, the half-inhibitory concentration (IC50) is 1.85 µM (active).

In the case of `CCn1c(SCC(=O)c2ccc(O)c(O)c2)nnc1-c1ccccc1OC`, the IC50 is 3.84 µM (active).

For `c1ccc(CNc2ncnc3ccccc23)cc1`, the half-inhibitory concentration (IC50) was 4.18 µM (active).
